The text below walks through data of PubChem BioAssay (Tox21).

Structures are written as SMILES. “And” between values parts separate entries of the source, which are not always exact repeats. Equal values may be shown once. Records with an inconclusive call do not appear. Values without a mark were called inactive. The source made the active and inactive calls. Calls follow the shape of the dose curve; as a rule, active = well fitted inhibition curve with a large enough effect in the signal ratio in the repeat runs (not every such curve was filed as active); inconclusive = weak or mixed curves, or effect the other way; inactive = no such curve, though single readings can be large or run the other way; the % refers to the signal ratio.
% is scaled to controls: 0 for no effect and ±100 for the full control effect; potency is read from the fitted curve at half-maximal effect.

Sequence of Vitamin D3 receptor (Homo sapiens) (P11473 whole entry, looked up): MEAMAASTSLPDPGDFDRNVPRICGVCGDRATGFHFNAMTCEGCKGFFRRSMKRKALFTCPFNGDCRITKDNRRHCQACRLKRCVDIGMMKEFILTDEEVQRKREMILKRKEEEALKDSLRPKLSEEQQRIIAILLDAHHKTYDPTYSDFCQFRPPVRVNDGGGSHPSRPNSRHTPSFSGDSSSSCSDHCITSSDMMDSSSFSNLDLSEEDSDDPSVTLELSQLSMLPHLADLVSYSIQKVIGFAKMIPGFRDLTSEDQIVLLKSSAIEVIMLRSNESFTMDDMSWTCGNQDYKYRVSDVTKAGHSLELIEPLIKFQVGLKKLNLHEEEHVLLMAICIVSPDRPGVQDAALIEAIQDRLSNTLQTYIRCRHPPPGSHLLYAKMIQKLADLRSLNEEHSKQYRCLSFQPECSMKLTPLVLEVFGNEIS

The target of the test is Vitamin D3 receptor (Homo sapiens) (UniProt P11473). Nature of the test: qHTS assay to identify small molecule antagonists of the vitamin D receptor (VDR) signaling pathway (AID 743223). The conditions noted are these: VDR-UAS-bla HEK293T, beta-lactamase FRET ratio, 16 h; series mostly up to 61 µM; activity change, negative = inhibition: at the top concentration. From the text:
U.S. Tox21 Program National Center for Advancing Translational Sciences [NCATS] NIH Chemical Genomics Center [NCGC] U.S. Environmental Protection Agency [EPA] National Institutes of Environmental Health Sciences [NIEHS] National Toxicology Program [NTP] U.S. Food and Drug Administration [FDA] Tox21 Assay Overview: The vitamin D receptor (VDR), a member of nuclear hormone receptor superfamily, plays a critical role in calcium homeostasis and bone metabolism. It is also involved in cell differentiation and growth, and thrombogenicity.
Tox21 Assay Protocol Summary: VDR-bla cells were dispensed at 2,000 cells/5 uL of assay medium per well into black wall/clear-bottom 1536-well plates using a Multidrop Combi (Thermo Fisher Scientific, Waltham, MA) dispenser. After the assay plates were incubated at a 37C and 5% CO2 for 4 h, 23 nL of compounds dissolved in DMSO, positive controls or DMSO only was transferred to the assay plate by a Pintool station (Kalypsys, San Diego, CA), followed by addition of 1 uL of 1alpha, 25-Dihydroxy Vitamin D3 (3 nM, final concentration in the wells) using a Bioraptr Flying Reagent Dispenser (FRD) workstation (Beckman Coulter, Indianapolis, IN). The plates were incubated at 37C and 5% CO2 for 16 h, and then 1 uL of LiveBLAzerTM B/G FRET substrate was added using a Bioraptr FRD. The plates were incubated at room temperature for 2 h and fluorescence intensity was measured by an Envision plate reader (PerkinElmer, Shelton, CT).
As to `O=C1Nc2ccccc2C1(c1ccc(O)cc1)c1ccc(O)cc1`, the “activity change, negative = inhibition” value is -14.2%.

In the case of `CCCCCCCCCCCCc1ccccc1O`, the Potency is 15.3 µM (active) and 19.5 µM (active).

Regarding `O=C(Cl)c1cccc(C(=O)Cl)c1`, the Potency result was “inactive”. The same measure, in the same setting: the same measure for `c1ccc2cc3c(ccc4ccccc43)cc2c1`: “inactive”; for `CCCCC(CC)COC(=O)CC(C(=O)OCC(CC)CCCC)S(=O)(=O)O` (stereo not given): “inactive”. `CCCCC/C=C/CC1CC(=O)OC1=O` (stereo not given): the “activity change, negative = inhibition” value is -1.21%.

Take `CC(C)C(=O)c1c(C(C)C)nn2ccccc12`: the “activity change, negative = inhibition” value is 1.86%. As for `CCCCOCCOC(=O)c1ccccc1C(=O)OCCOCCCC`, the “activity change, negative = inhibition” value was -10.5%. The same measure, in the same setting: the same measure for `NC(Cc1ccc(Cl)cc1)C(=O)O` (stereo not given): -2.76% [at 0.628 µM]; for `CC[C@@H](N)CO`: -10.4% [at 78.8 µM]. On the same count and under the same terms, the same measure for `CC[C@]1(O)C[C@@H]2CN(CCc3c([nH]c4ccccc34)[C@@](C(=O)OC)(c3cc4c(cc3OC)N(C)[C@H]3[C@@](O)(C(=O)OC)[C@H](OC(C)=O)[C@]5(CC)C=CCN6CC[C@]43[C@@H]65)C2)C1`: -15.5%; for `CN1C(=O)c2ccc([N+](=O)[O-])cc2C1=O`: -5.88%. On the same count and under the same terms, the same measure for `C1COC(NC(C2CC2)C2CC2)=N1`: 1.45%.

Take `CCC(=O)/C=C/C1C(C)=CCCC1(C)C` (stereo not given): the Potency result is “inactive”. Regarding `CCC(CO)(CO)COCC(CC)(CO)CO`, the “activity change, negative = inhibition” value was 8.91%. Still for that read-out and setting: the same measure for `CCCCCCCCCCCCCCCCCl`: 3.97% [at 28.5 µM]; for `CC(C)CCOCc1ccccc1`: -0.314%; for `CCCCN(CCO)CCCC`: 1.79% [at 78.8 µM]. Turning to `CC(=O)C1=C(C)[C@@H]2C[C@@]3(C1)[C@H](C)CC[C@H]3C2(C)C`, the Potency result was “inactive”.

Regarding `CC(C)(O)CCC(C)(C)O`, the “activity change, negative = inhibition” value is -4.95% [at 78.8 µM].

On to `CCc1ccc(C(c2ccc(CC)cc2)C(Cl)Cl)cc1`, for which the Potency result is “inactive”. Take `OCCN1CCNCC1`: the “activity change, negative = inhibition” value was -8.89%. The same measure, in the same setting: the same measure for `CCC[C@H](N[C@@H](C)C(=O)N1[C@H](C(=O)O)C[C@@H]2CCCC[C@@H]21)C(=O)OCC`: 2.18%. With `Cc1cccc2n[nH]nc12`, the Potency entry is “inactive”. Still for that read-out and setting: the same measure for `CC1COC(=O)O1` (stereo not given): “inactive”. `CCCC(=O)c1ccccc1`: the “activity change, negative = inhibition” value is 2.21%. `CC(C)CCCCCCc1ccc(O)cc1`: the Potency is 22.3 µM (active) and 43.6 µM (active). As to `C=C(C)C1CC=C(C)C(OC(C)=O)C1` (stereo not given), the “activity change, negative = inhibition” value is -0.89%. On to `C=CC(=O)OCCCCCCCC`, for which the “activity change, negative = inhibition” value was 6.22%. The same measure, in the same setting: the same measure for `CCc1cc(C(C)(C)C)c(O)c(C(C)(C)C)c1`: -18.1%; for `C#CC(C)(CC)OC(=O)c1ccccc1C(=O)O` (stereo not given): -7.58%. Turning to `O=C(O[C@@H]1Cc2c(O)cc(O)cc2O[C@@H]1c1cc(O)c(O)c(O)c1)c1cc(O)c(O)c(O)c1`, the Potency entry was “inactive”.

For the compound `Nc1cc(S(=O)(=O)O)cc2cc(S(=O)(=O)O)cc(O)c12`, the Potency result is “inactive”. As to `C=CS(=O)(=O)O`, the “activity change, negative = inhibition” value is 1.41% [at 78.8 µM]. Turning to `CC(=O)N[C@@H](CS)C(=O)O`, the Potency entry is “inactive”. Take `NC(N)=NC(=O)Cc1c(Cl)cccc1Cl`: the “activity change, negative = inhibition” value was 6.06%.

Turning to `O=C(O)Cn1cnnn1`, the “activity change, negative = inhibition” value was -1.5%. With `CCCNC(C)C(=O)Nc1ccccc1C` (stereo not given), the “activity change, negative = inhibition” value was -5.11%. Regarding `CC(=O)OCC1=C(C(=O)O)N2C(=O)[C@@H](NC(=O)Cc3cccs3)[C@H]2SC1`, the “activity change, negative = inhibition” value is 1.94%. Turning to `CCCCCCCCCCCCCC[P+](CCCC)(CCCC)CCCC`, the Potency was 19.4 µM (active) and 24.5 µM (active).
